Assay results as given in article PMC7862700, “An all-to-all approach to the identification of sequence-specific readers for epigenetic DNA modifications on cytosine”.

What was measured:
Experiment in all cases: DAPPL (digital affinity profiling via proximity ligation, sequencing); 10 mM Tris-HCl pH 7.5, 50 mM NaCl, 1 mM DTT, 4% glycerol, room temperature, 30 min; GST-TFs on glutathione beads, 16-mer random dsDNA library, 0.1% formaldehyde crosslink after washing; high values mean tight binding
FLI1 = molecular target: T1, FLI1 (Homo sapiens, UniProt Q01543 1-452); details: protein: recombinant; tags: N-terminal GST; dsDNA, one strand shown
T1 sequence: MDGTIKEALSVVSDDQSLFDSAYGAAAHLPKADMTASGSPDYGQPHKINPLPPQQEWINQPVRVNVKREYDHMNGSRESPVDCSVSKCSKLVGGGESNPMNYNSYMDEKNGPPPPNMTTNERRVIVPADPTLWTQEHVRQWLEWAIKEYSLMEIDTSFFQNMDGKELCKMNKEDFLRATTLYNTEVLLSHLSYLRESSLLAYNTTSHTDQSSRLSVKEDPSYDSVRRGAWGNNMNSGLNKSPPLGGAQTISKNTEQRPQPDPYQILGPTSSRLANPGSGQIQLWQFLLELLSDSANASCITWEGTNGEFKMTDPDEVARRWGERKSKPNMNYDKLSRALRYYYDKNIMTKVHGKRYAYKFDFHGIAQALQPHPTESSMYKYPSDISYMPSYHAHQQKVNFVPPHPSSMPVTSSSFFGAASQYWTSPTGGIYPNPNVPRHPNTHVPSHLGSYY
Procedure, shortened: (§1)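 A tag-only sample was pooled with DNA-barcoded human transcription factors that had been expressed in yeast as GST fusions and captured on glutathione beads. The pools were incubated for 30 min at room temperature with 200 nmole of a random double-stranded 16-mer DNA library in Tris/NaCl/DTT/glycerol buffer, then washed, crosslinked with 0.1% formaldehyde, proximity-ligated (BsaI/T4 ligase, 1 h, 37 °C), PCR-amplified and sequenced on an Illumina NextSeq500. Binding signal is each hexamer's read frequency for a factor divided by its frequency for the tag-only sample.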

ELK1 = molecular target: T2, ELK1 (Homo sapiens, UniProt P19419 1-428); details: protein: recombinant; tags: N-terminal GST; dsDNA, one strand shown
T2 sequence: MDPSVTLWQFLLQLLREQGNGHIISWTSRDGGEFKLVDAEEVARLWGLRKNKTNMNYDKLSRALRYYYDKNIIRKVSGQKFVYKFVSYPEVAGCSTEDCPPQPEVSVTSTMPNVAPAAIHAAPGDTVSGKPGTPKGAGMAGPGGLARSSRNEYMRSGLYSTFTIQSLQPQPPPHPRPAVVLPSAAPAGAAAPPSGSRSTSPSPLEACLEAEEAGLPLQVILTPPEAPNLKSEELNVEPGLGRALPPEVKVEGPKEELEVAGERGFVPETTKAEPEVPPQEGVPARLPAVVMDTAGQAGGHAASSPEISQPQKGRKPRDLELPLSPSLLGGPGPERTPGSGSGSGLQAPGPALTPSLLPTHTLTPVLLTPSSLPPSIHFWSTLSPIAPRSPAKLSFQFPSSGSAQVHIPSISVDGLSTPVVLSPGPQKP
Procedure, shortened: as §1

GABPA = molecular target: T3, GABPA (Homo sapiens, UniProt Q06546 1-454); details: protein: recombinant; tags: N-terminal GST; dsDNA, one strand shown
T3 sequence: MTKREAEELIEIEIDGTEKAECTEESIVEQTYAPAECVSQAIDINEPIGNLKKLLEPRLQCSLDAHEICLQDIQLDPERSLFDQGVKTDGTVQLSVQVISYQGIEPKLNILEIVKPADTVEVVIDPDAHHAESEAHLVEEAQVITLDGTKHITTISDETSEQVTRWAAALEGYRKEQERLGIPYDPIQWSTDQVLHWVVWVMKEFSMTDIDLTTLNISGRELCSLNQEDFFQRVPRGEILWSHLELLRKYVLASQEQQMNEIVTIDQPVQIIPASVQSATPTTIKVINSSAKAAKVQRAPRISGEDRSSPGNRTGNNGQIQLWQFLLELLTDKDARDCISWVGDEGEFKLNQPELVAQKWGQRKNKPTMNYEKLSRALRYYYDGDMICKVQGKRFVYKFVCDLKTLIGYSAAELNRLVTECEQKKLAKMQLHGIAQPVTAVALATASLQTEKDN
Procedure, shortened: as §1

ERG = molecular target: T4, ERG (Homo sapiens, UniProt P11308 1-479); details: protein: recombinant; tags: N-terminal GST; dsDNA, one strand shown
T4 sequence: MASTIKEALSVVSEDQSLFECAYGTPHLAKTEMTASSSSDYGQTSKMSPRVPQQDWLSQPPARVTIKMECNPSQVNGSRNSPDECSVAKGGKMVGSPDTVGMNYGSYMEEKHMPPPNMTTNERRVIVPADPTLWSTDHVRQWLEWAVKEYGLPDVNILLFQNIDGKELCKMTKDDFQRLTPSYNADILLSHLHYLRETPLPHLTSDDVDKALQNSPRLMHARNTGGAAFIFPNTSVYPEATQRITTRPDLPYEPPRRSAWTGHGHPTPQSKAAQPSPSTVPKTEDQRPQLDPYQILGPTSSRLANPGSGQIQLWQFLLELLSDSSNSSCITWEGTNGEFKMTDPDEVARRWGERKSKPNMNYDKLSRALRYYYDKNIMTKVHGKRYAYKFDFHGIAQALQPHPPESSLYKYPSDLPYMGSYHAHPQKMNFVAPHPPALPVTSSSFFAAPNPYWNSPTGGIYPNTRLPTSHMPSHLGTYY
Procedure, shortened: as §1

ELF1 = ELF1 (Homo sapiens, UniProt P32519 1-619); details: protein: recombinant; tags: N-terminal GST; dsDNA, one strand shown
ELF1, sequence (P32519 whole entry): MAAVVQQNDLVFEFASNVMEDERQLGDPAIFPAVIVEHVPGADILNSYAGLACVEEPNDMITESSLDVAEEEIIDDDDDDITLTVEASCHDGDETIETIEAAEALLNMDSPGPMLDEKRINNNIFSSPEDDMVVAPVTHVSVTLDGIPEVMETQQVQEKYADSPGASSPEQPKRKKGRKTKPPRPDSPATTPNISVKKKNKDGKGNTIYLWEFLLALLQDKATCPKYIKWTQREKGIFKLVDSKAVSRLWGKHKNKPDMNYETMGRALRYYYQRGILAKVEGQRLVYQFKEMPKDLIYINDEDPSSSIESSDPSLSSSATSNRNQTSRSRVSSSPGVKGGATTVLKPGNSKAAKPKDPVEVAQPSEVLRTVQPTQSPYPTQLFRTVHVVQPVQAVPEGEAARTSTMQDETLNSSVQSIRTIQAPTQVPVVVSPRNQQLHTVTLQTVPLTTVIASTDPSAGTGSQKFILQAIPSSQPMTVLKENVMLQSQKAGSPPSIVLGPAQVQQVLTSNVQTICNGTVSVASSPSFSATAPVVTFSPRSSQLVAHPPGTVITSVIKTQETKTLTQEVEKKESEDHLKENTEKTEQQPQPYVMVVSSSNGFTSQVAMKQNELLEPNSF
Procedure, shortened: as §1

EHF = molecular target: T5, EHF (Homo sapiens, UniProt Q9NZC4 1-300); details: protein: recombinant; tags: N-terminal GST; dsDNA, one strand shown
T5 sequence: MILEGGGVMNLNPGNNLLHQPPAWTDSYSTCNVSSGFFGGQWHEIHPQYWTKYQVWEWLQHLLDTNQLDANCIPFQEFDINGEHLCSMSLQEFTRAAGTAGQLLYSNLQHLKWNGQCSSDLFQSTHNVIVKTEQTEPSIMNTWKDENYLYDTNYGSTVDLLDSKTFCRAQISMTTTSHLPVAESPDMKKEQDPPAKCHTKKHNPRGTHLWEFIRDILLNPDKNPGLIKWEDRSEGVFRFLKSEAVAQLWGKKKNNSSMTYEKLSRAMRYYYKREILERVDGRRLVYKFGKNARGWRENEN
Procedure, shortened: as §1

SPI1 = SPI1 (Homo sapiens, UniProt P17947 1-270); details: protein: recombinant; tags: N-terminal GST; dsDNA, one strand shown
Procedure, shortened: as §1

SPIB = SPIB (Homo sapiens, UniProt Q01892 1-262); details: protein: recombinant; tags: N-terminal GST; dsDNA, one strand shown
SPIB, sequence (Q01892 whole entry): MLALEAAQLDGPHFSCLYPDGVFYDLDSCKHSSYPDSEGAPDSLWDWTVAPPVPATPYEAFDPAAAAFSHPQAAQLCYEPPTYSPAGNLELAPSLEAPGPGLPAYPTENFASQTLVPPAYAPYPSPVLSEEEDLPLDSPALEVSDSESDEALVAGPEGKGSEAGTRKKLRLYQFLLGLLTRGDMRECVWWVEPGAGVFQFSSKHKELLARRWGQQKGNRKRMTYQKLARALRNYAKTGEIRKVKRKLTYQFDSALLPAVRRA
Procedure, shortened: as §1

ELK3 = molecular target: T6, ELK3 (Homo sapiens, UniProt P41970 1-407); details: protein: recombinant; tags: N-terminal GST; dsDNA, one strand shown
T6 sequence: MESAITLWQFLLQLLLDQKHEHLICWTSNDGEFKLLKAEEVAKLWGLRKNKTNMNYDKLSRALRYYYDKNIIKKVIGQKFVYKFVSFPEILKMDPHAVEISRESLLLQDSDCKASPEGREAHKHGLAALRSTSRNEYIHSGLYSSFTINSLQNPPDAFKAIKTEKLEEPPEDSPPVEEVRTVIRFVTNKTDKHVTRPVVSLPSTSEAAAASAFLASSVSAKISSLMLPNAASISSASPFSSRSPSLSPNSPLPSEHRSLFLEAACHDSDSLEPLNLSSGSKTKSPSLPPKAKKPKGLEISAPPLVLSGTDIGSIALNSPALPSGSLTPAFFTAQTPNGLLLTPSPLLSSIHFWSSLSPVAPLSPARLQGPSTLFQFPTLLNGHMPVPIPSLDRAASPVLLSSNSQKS
Procedure, shortened: as §1

FEV = molecular target: T7, FEV (Homo sapiens, UniProt Q99581 1-238); details: protein: recombinant; tags: N-terminal GST; dsDNA, one strand shown
T7 sequence: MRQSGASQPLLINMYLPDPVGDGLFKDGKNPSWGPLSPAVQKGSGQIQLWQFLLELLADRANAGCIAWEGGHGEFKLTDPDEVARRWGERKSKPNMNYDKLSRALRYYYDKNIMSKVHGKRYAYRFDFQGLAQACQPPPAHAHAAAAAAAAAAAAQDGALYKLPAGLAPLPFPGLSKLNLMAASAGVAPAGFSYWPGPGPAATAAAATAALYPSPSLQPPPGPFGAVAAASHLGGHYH
Procedure, shortened: as §1

ETV5 = ETV5 (Homo sapiens, UniProt P41161 1-510); details: protein: recombinant; tags: N-terminal GST; dsDNA, one strand shown
ETV5, sequence (P41161 whole entry): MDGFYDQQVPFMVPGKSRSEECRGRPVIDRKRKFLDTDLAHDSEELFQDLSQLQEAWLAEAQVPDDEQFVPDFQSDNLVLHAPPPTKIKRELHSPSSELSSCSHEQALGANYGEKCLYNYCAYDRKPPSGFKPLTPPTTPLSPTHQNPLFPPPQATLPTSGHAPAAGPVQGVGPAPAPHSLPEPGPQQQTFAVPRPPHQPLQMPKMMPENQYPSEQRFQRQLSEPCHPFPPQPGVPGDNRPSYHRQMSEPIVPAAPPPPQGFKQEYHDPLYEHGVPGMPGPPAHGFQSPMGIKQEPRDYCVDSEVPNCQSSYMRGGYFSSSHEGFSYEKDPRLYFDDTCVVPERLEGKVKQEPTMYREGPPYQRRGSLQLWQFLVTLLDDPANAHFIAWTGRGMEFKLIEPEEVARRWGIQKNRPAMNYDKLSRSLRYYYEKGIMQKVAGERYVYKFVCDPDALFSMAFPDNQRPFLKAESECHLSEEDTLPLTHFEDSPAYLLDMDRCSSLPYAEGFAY
Procedure, shortened: as §1

HSF1 = HSF1 (Homo sapiens, UniProt Q00613 1-529); details: protein: recombinant; tags: N-terminal GST; chain copies: 3; dsDNA, one strand shown
HSF1, sequence (Q00613 whole entry): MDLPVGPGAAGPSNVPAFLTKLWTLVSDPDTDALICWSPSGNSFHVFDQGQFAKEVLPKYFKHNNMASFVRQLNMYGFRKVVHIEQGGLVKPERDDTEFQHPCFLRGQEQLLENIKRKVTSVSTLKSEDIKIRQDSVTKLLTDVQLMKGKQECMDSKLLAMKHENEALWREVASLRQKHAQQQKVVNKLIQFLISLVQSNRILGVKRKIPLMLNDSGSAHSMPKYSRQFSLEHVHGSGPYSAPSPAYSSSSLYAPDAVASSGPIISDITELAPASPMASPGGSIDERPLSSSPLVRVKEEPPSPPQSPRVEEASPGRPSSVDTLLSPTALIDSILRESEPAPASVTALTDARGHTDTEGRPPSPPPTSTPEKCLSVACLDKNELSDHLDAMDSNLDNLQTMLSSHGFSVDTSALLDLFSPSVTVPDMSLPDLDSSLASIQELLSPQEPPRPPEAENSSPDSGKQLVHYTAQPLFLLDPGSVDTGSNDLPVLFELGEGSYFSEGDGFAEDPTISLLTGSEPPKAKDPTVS
Procedure, shortened: as §1

SPIC = molecular target: T8, SPIC (Homo sapiens, UniProt Q8N5J4 1-248); details: protein: recombinant; tags: N-terminal GST; dsDNA, one strand shown
T8 sequence: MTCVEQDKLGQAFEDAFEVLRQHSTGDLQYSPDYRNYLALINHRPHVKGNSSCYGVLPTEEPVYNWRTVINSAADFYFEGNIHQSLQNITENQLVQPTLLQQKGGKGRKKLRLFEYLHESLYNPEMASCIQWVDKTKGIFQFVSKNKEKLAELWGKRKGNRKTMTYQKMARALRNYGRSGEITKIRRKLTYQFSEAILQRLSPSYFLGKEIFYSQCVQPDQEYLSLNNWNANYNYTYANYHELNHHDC
Procedure, shortened: as §1

ELF4 = ELF4 (Homo sapiens, UniProt Q99607 1-663); details: protein: recombinant; tags: N-terminal GST; dsDNA, one strand shown
ELF4, sequence (Q99607 whole entry): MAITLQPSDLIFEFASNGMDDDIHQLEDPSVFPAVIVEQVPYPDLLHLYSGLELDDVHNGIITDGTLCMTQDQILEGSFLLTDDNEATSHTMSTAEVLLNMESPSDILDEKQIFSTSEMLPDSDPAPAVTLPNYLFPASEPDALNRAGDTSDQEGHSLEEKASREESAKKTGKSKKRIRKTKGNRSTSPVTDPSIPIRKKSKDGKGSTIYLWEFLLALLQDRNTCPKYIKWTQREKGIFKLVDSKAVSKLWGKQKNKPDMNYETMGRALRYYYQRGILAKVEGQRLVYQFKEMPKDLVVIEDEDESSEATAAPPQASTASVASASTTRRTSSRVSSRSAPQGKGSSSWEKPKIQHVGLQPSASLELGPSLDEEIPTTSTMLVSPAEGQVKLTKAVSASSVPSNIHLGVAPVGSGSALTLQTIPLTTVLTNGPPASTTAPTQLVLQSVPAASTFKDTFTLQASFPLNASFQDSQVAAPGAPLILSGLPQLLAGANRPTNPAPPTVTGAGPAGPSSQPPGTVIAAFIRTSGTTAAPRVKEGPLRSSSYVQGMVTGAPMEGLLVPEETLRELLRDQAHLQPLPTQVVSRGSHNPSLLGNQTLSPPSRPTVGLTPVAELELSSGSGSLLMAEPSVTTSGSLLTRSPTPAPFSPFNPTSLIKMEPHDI
Procedure, shortened: as §1

ELK4 = molecular target: T9, ELK4 (Homo sapiens, UniProt P28324-2 1-405); details: protein: recombinant; tags: N-terminal GST; dsDNA, one strand shown
T9 sequence: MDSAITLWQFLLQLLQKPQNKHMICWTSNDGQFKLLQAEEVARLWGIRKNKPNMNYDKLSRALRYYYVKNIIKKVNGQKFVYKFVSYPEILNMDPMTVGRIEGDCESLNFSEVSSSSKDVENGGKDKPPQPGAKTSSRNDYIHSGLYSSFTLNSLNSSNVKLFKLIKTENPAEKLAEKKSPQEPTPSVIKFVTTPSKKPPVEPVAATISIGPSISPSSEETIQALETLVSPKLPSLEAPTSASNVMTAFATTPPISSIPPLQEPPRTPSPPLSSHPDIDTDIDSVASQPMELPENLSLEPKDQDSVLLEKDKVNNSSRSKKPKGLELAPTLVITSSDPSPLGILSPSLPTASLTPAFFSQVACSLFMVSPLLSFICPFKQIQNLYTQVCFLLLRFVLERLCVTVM
Procedure, shortened: as §1

ETV2 = molecular target: T10, ETV2 (Homo sapiens, UniProt O00321 1-342); details: protein: recombinant; tags: N-terminal GST; dsDNA, one strand shown
T10 sequence: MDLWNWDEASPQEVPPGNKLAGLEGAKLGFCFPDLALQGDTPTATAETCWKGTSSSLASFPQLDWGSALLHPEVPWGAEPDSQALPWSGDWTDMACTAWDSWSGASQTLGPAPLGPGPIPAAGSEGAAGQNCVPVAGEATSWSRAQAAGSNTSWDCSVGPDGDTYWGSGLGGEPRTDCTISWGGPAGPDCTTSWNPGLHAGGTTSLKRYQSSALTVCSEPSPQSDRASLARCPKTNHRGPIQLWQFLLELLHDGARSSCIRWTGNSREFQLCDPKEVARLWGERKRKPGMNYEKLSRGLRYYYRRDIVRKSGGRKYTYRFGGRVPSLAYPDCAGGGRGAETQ
Procedure, shortened: as §1

ELF3 = molecular target: T11, ELF3 (Homo sapiens, UniProt P78545 1-371); details: protein: recombinant; tags: N-terminal GST; dsDNA, one strand shown
T11 sequence: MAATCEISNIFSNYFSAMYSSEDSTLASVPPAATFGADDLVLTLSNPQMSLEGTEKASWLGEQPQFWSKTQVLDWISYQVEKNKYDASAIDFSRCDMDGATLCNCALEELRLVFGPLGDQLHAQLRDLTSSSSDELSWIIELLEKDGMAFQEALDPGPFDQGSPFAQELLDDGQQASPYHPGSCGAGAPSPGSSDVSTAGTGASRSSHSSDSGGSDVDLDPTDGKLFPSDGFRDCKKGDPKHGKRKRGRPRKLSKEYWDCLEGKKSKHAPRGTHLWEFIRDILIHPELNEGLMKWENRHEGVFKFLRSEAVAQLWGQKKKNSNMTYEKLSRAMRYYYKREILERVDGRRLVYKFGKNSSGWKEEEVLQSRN
Procedure, shortened: as §1

CRX = CRX (Homo sapiens, UniProt O43186 1-299); details: protein: recombinant; tags: N-terminal GST; dsDNA, one strand shown
CRX, sequence (O43186 whole entry): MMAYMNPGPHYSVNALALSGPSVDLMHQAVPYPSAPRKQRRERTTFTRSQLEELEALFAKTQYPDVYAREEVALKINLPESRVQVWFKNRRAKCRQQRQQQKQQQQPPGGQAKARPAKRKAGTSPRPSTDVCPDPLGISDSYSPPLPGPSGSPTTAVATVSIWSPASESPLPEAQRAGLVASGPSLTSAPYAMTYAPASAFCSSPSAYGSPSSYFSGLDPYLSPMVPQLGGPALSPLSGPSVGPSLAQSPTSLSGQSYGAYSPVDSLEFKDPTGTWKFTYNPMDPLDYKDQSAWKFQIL
Procedure, shortened: as §1

ETV1 = ETV1 (Homo sapiens, UniProt P50549 1-477); details: protein: recombinant; tags: N-terminal GST; dsDNA, one strand shown
ETV1, sequence (P50549 whole entry): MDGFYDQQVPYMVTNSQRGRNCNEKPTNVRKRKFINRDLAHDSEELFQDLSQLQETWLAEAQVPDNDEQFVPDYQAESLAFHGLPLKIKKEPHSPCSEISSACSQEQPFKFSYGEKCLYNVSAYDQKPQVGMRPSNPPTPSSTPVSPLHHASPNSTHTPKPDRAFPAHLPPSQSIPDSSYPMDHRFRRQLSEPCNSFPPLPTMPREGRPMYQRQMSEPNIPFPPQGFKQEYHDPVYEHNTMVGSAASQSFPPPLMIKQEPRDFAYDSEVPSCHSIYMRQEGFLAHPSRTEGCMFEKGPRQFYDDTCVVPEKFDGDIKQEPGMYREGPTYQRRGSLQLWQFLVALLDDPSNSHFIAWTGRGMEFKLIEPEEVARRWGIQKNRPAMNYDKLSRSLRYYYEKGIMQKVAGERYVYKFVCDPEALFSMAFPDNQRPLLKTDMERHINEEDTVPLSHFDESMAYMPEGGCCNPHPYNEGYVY
Procedure, shortened: as §1

TTCAAA
binding signal (FLI1): 1.23 fold enrichment (6-mer frequency, TF over GST control) | binding signal (ELK1): 1.23 fold enrichment (6-mer frequency, TF over GST control) | binding signal (GABPA): 1.4 fold enrichment (6-mer frequency, TF over GST control) | binding signal (ERG): 1.2 fold enrichment (6-mer frequency, TF over GST control) | binding signal (ELF1): 1.34 fold enrichment (6-mer frequency, TF over GST control) | binding signal (EHF): 1.24 fold enrichment (6-mer frequency, TF over GST control) | binding signal (SPI1): 1.26 fold enrichment (6-mer frequency, TF over GST control) | binding signal (SPIB): 1.3 fold enrichment (6-mer frequency, TF over GST control) | binding signal (ELK3): 1.36 fold enrichment (6-mer frequency, TF over GST control) | binding signal (FEV): 1.25 fold enrichment (6-mer frequency, TF over GST control) | binding signal (ETV5): 1.26 fold enrichment (6-mer frequency, TF over GST control) | binding signal (HSF1): 1.25 fold enrichment (6-mer frequency, TF over GST control) | binding signal (SPIC): 1.35 fold enrichment (6-mer frequency, TF over GST control) | binding signal (ELF4): 1.26 fold enrichment (6-mer frequency, TF over GST control) | binding signal (ELK4): 1.33 fold enrichment (6-mer frequency, TF over GST control) | binding signal (ETV2): 1.34 fold enrichment (6-mer frequency, TF over GST control) | binding signal (ELF3): 1.43 fold enrichment (6-mer frequency, TF over GST control) | binding signal (CRX): 1.28 fold enrichment (6-mer frequency, TF over GST control) | binding signal (ETV1): 1.32 fold enrichment (6-mer frequency, TF over GST control)
